PAD4 inh = human PAD4 inhibitors, primary screen, biochemical, fluorescence polarization, 1536-well format; recombinant PAD4, RCA probe fluorescence polarization; inhibition, % at 6.36 µM; 330,000 tested, 0.41% active;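 active means percent inhibition above a cutoff equal to the mean of all tested compounds plus 3 SD, cut at about 15% in these data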
GSTO1 counter = inhibitors of recombinant GSTO1, primary screen, counter-screen for RBBP9 inhibitor project, biochemical, fluorescence polarization. Glutathione S-transferase omega-1 (Homo sapiens), P78417. inhibition, % at 5.96 µM. activity-based probe fluorescence polarization. 300,000 tested, 1.1% active;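 active means inhibition above the campaign mean inhibition plus 3 SD, cut at about 35% in these data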
LYPLA1 counter = LYPLA1 inhibitors, primary screen, counter-screen for PME1 inhibitor project, biochemical, fluorescence polarization, FP-Rh probe ABPP; 320,000 tested, 0.16% active; AID 2174, 2009; Acyl-protein thioesterase 1 (Homo sapiens), O75608; recombinant LYPLA1; inhibition, % at 5.9 µM;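 active means inhibition above the mean of all tested compounds plus 3 SD, set per campaign, cut at about 14% in these data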;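 further: inhibitors block serine hydrolase probe labeling of LYPLA1 so polarization falls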
Fam108B inh = mouse Fam108B serine hydrolase inhibitors, primary screen, counter-screen for RBBP9 inhibitor project, biochemical, fluorescence polarization; AID 1947, 2009; inhibition, % at 9.51 µM; recombinant Fam108B, FP-Rh probe fluorescence polarization; 300,000 tested, 0.33% active;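 active means inhibition above the screen mean inhibition plus 3 SD, computed separately per campaign, cut at about 18% in these data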;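 further: inhibitors lower polarization as less probe binds the enzyme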
LYPLA2 inh = LYPLA2 inhibitors, primary screen, counter-screen for PME1 inhibitor project, biochemical, fluorescence polarization, FP-Rh probe ABPP | recombinant LYPLA2 | inhibition, % at 5.9 µM | 320,000 tested, 0.38% active;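 active means inhibition above the screen-wide mean plus 3 SD, limit set per campaign, cut at about 26% in these data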
Target sequence (O95372 whole entry, looked up): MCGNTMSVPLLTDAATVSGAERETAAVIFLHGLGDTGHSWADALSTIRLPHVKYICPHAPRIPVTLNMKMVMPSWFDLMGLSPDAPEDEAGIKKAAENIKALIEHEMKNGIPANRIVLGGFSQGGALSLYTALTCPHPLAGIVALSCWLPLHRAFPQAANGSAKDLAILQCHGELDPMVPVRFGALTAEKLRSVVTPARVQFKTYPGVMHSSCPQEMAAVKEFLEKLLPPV
PME-1 primary = PME-1 inhibitors via competitive probe labeling, primary screen, biochemical, fluorescence polarization, FP-Rh probe, HTS; 320,000 tested, 0.53% active; Protein phosphatase methylesterase 1 (Homo sapiens), Q9Y570; AID 2130, 2009; recombinant PME-1; inhibition, % at 5.9 µM;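 active means inhibition above the campaign mean of all compounds plus 3 SD, cut at about 26% in these data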;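 further: competitive labeling of PME-1 active site by serine hydrolase directed probe; inhibitors block probe labeling so polarization falls and inhibition rises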
Target sequence (Q9Y570 whole entry, looked up): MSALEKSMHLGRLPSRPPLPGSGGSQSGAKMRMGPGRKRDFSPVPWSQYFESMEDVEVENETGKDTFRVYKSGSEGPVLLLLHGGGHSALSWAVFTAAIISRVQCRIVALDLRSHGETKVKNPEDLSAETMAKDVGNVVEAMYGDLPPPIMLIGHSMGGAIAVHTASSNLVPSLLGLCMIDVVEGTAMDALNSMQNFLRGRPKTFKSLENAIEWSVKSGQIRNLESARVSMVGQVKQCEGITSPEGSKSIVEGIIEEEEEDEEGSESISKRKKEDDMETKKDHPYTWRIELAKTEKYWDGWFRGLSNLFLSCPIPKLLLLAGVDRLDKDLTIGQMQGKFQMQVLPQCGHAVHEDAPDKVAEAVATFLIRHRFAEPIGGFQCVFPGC
Fam108b confirm = mouse Fam108b serine hydrolase inhibitors, confirmation, counter-screen for RBBP9 inhibitor project, biochemical, fluorescence polarization, triplicate. shares compounds with Fam108B inh. recombinant Fam108b, FP-Rh probe fluorescence polarization. inhibition, % at 9.51 µM. 930 tested, 44% active. AID 1978, 2009;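 active means inhibition above a limit from the primary screen, the mean over all compounds plus 3 SD, cut at about 19% in these data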;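 further: inhibitors free the probe so polarization falls as inhibition rises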
Fam108b ABPP HTS = inhibition of mouse Fam108b by HTS hits, late-stage follow-up, biochemical, gel-based ABPP, soluble recombinant form; inhibition, % at 20 µM; fluorophosphonate probe; shares compounds with Fam108B inh; 260 tested, 44% active; in the data active means inhibition above about 40%
Each line names hits and unclear results; the compound was inactive in the other large screens (follow-up assays come after a bar, where shown). Most compounds without a hit are left out; they make up all but 1.8% or so of the library.

COc1ccc(NC(=O)NC(C)(C(F)(F)F)C(F)(F)F)cc1	none
Nc1c(C(=O)N2CCCCC2)sc2nc3c(cc12)CCCC3	none
Cc1ccc(C(C)C)c(OCc2ccc(C(=O)N/N=C/c3cccc(O)c3O)cc2)c1	Fam108B inh 28.2, PME-1 primary 49.4 | Fam108b confirm inactive
COc1ccc2c(c1)C(C)=CC(C)(C)N2S(=O)(=O)c1ccc(Br)cc1	none
O=C(N/N=C/c1ccc(O)cc1)c1cccc(N/N=C/c2ccc(O)cc2)c1	Fam108B inh 55.6, PME-1 primary 30.8 | Fam108b confirm 47.6
CC1=Nc2nc(N3CCCCC3)c(C#N)c3c4c(nc(c23)N1)N(c1ccc(C(C)C)cc1)C(=O)C4	Fam108B inh 26.8 | Fam108b confirm inactive
Cc1ccc(NC(=O)CN(C)C(=O)COC(=O)CCS(=O)(=O)c2ccc(C)cc2)cc1	none
O=C(N/N=C/c1ccc(O)c(O)c1)c1ccc(CSc2cccc3cccnc23)cc1	Fam108B inh 43.5, PME-1 primary 53.7 | Fam108b confirm 25.9
O=C(Cc1ccc(Cl)cc1)NCCc1c[nH]c2ccccc12	none
CCCCn1c(N)c(N(CCOC)C(=O)CSCc2ccccc2C)c(=O)[nH]c1=O	Fam108B inh 27.0 | Fam108b confirm inactive
Fc1ccc2nc(Nc3nc4cc5c(cc4s3)OCCO5)sc2c1	Fam108B inh 21.3, PME-1 primary 72.3 | Fam108b confirm inactive
O=C(Nc1ccc(F)cc1F)C1CCN(S(=O)(=O)c2cccnc2)CC1	none
CCCn1c(=O)c2c(nc3n2CCCN3CCc2ccc(OC)c(OC)c2)n(C)c1=O	none
CCOC(=O)Cc1csc(NC(=O)c2sc3nc4c(C)cc(C)cc4cc3c2N)n1	Fam108B inh 23.2, PME-1 primary 85.9 | Fam108b confirm inactive
O=C(Nc1ccc(Cl)cc1)Nc1ccc2c(c1)N1CCN=C1S2	Fam108B inh 21.6 | Fam108b confirm inactive
Cn1c(=N)n(CC(=O)c2ccc(Cl)c(Cl)c2)c2ccccc21	Fam108B inh 20.7 | Fam108b confirm inactive
COc1ccc(CN2C(=O)c3c(c(C)n(C)c3C)C2C(=O)NC2CCC(C)CC2)cc1 (configuration not stated)	Fam108B inh 23.9 | Fam108b confirm inactive
O=C(C[n+]1ccccc1)Nc1ccccc1C(=O)O	none
COc1ccc(NC(=O)N2CCN(C(=O)c3ccco3)CC2)c(OC)c1	none
CC(=O)Nc1ccc(NC2=CC(=NS(=O)(=O)c3cccs3)c3ccccc3C2=O)cc1	none (no result: PAD4 inh, GSTO1 counter, LYPLA1 counter, Fam108B inh, LYPLA2 inh, PME-1 primary) | Fam108b ABPP HTS inactive
COC1=CC(=O)C(O)=C(CCCCCCCC=CCCCCCCCC2=C(O)C(=O)C=C(OC)C2=O)C1=O	none (no result: PAD4 inh, GSTO1 counter, LYPLA1 counter, Fam108B inh, LYPLA2 inh, PME-1 primary) | Fam108b ABPP HTS inactive
O=C(Nc1ccc(N2CCN(C(=O)c3ccco3)CC2)c(Cl)c1)c1cccnc1	none
Cc1ccccc1C(=O)N1CCN(c2ccc(NC(=S)NC(=O)c3ccco3)cc2)CC1	none
CCCCCCCCN1[C@@H](CC(=O)OC)c2cc(F)ccc2S1(=O)=O	none
N#CC1=C(N)C(C#N)(C#N)[C@H](c2cccnc2)[C@H]2CN(C(=O)OCc3ccccc3)CC=C12	none
COc1cc2cc(-c3ccc(O)cc3O)nc(C)c2cc1OC	Fam108B inh 19.6 | Fam108b confirm 20.9
Cc1cc(SCC(=O)c2ccc(O)c(O)c2)n2nc(C)c(-c3ccccc3)c2n1	GSTO1 counter 35.5, Fam108B inh 18.3 | Fam108b confirm inactive
CCOCCCNC(=O)c1ccc2c(c1)ncn2-c1cccc(C)c1	none
CC1=C(C)CC2C(C1)C(=O)c1ccc(Br)cc1S2(=O)=O (configuration not stated)	none (no result: GSTO1 counter, Fam108B inh)
Cc1ccc(C(NC(=O)N2CCOCC2)C(Cl)Cl)cc1F (configuration not stated)	none
O=C(O)CC(C(=O)O)N1C(=O)/C(=C/c2ccc(-c3nc4ccccc4s3)o2)SC1=S (configuration not stated)	Fam108B inh 32.4 | Fam108b confirm inactive
Cc1cc(C(=O)N/N=C/c2cc(N=Nc3ccccc3)ccc2O)n[nH]1	Fam108B inh 20.2 | Fam108b confirm inactive
Cc1nc(SCC(=O)Nc2c(C)n(C)n(-c3ccccc3)c2=O)c(C#N)c(C)c1C	none (no result: GSTO1 counter, Fam108B inh)
O=C(CCCN1C(=O)c2cccc3cccc(c23)C1=O)NCc1cccs1	Fam108B inh 21.9 | Fam108b confirm 27.3
CCOCCn1c(N2CCCC2)nc2c1c(=O)[nH]c(=O)n2C	none
Nc1c(S(=O)(=O)c2cccc(Cl)c2)c2nc3ccccc3nc2n1/N=C/c1ccc(O)c(O)c1	Fam108B inh 76.7, PME-1 primary 51.3 | Fam108b confirm 140.5
CC(C)N1CC(C(=O)Nc2ccc(C#N)cc2)CC1=O (configuration not stated)	none
COc1ccc(-n2nc(C(=O)NCC(=O)N3CCCC3)c3ccccc3c2=O)c(OC)c1	none
Cc1nn(-c2ccccc2)c(N2CCCC2)c1/C=N/NC(=O)c1cc2ccccc2cc1O	Fam108B inh 27.2, PME-1 primary 38.0 | Fam108b confirm inactive
COc1cccc(N=Nc2ccc3ccccc3c2O)c1	Fam108B inh 19.3 | Fam108b confirm inactive
CCN(CC)C(=O)CSc1nc(N)c(C#N)c(-c2cccs2)c1C#N	none
O=C(Nc1ccc(-c2csc(Nc3ccccc3)n2)cc1)c1cc([N+](=O)[O-])cc(C(F)(F)F)c1	Fam108B inh 64.5 | Fam108b confirm 87.0 | Fam108b ABPP HTS 100.0
COc1cccc(NC(=O)C(Cc2ccccc2)n2cccc2)c1 (configuration not stated)	none
CCOc1ccc(-c2c(C(=O)N/N=C/c3c[nH]c4ccccc34)nnn2-c2nonc2N)cc1	Fam108B inh 18.6 | Fam108b confirm inactive
O=C(Nc1nc(-c2ccccc2)cs1)c1ccccc1NS(=O)(=O)c1ccc(F)cc1	Fam108B inh 24.0 | Fam108b confirm inactive
S=c1[nH]nc(-c2cc(-c3ccccc3)n[nH]2)n1/N=C/c1ccc(Cl)cc1	none
CC1CCCCN1S(=O)(=O)c1ccc(C(=O)Nc2ccccc2-c2nc3ccccc3[nH]2)cc1 (configuration not stated)	Fam108B inh 32.0, PME-1 primary 27.7 | Fam108b confirm 71.8

Screens (PubChem)
